26S disassembly: blocks ATP-dependent breakdown of the yeast 26S proteasome | actives 0.2% (n = 24,000) | anti-FLAG beads, GFP-proteasome disassembly, flow cytometry | inhibition of disassembly, % (concentration not given with the values);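 active = inhibition of disassembly above about 33%, limit read from the data; inconclusive = likely self-fluorescent, control bead median signal at least 40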;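 note: plate controls were ATP control with full disassembly for no effect and ATP-gamma-S intact proteasomes for full effect; higher percent means more bead fluorescence retained so stronger block of disassembly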
S aureus QS inh: inhibitors of bacterial quorum sensing in S. aureus. S. aureus RN6390 RNAIII-GFP reporter, AIP-induced, flow cytometry 3 h. inhibition, % at 2 µM. actives 0.3% (n = 24,000). AID 527;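 active = share of bacteria positive for the green fluorescent reporter and its mean brightness both inhibited by 50% or more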;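 note: 0% = AIP-stimulated control and 100% = unstimulated bacteria without AIP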
Autofluor Jurkat: autofluorescence counter-screen for VLA-4 integrin assays | AID 576 | fluorescence ratio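 (tested at 10 µM compound in the well)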 | actives 0.61% (n = 24,000) | Jurkat cells, compound autofluorescence, flow cytometry; stronger effect = higher value; 1 = vehicle-only cell background;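 active = fluorescence ratio above 2.44, which is 1 plus 3 SD of all ratios; inconclusive = signal too bright to measure linearly, ratio around 10 or more; inactive = fluorescence ratio below 2.44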;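 note: green fluorescence of cells measured with 488 nm excitation and 530 nm emission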
VLA-4 agonist: allosterically activates the human VLA-4 integrin; AID 528; P13612; activation, % at 10 µM (by protocol); 24,000 tested, under 10 active; Jurkat cells, LDV-FITC binding, flow cytometry;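 active = fluorescent ligand binding to cells raised by more than 40% of the manganese-induced maximum; inconclusive = compound's own fluorescence above 85% of the ligand control signal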;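 note: 0% = ligand binding without compound and 100% = manganese-stimulated maximal binding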
Target sequence (P13612 whole entry, looked up): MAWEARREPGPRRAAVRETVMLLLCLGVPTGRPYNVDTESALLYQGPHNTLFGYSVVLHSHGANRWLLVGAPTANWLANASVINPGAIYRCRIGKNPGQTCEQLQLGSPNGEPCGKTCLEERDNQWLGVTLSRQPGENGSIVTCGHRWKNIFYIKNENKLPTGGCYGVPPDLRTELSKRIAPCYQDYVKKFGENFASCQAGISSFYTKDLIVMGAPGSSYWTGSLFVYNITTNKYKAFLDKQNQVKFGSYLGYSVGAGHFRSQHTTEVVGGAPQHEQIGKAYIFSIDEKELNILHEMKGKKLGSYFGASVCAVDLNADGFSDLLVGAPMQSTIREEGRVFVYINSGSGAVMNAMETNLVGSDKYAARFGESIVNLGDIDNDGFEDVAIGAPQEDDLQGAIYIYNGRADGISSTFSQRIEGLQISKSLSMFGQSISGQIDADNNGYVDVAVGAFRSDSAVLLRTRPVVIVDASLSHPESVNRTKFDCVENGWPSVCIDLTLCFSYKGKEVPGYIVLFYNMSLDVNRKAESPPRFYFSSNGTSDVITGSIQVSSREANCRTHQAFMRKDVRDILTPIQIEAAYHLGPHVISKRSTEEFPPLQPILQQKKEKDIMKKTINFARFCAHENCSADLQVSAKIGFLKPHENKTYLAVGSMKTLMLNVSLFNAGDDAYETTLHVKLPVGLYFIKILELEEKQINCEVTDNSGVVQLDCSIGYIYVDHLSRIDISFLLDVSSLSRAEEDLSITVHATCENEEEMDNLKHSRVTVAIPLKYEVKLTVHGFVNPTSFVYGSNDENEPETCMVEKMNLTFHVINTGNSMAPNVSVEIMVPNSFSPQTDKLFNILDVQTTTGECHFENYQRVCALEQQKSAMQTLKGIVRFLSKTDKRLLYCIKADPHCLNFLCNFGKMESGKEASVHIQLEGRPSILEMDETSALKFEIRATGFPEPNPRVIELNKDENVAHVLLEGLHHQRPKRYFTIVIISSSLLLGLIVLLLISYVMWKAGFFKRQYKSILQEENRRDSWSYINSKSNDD
VLA-4 antagonist: inhibitors of LDV-FITC ligand binding to Mn2+-activated human VLA-4 integrin; AID 529; actives 0.2% (n = 24,000); Jurkat cells, LDV-FITC binding with Mn2+, flow cytometry; 100% = Mn2+-driven binding gain fully reversed; inhibition, % at 10 µM (by protocol);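 active = inhibition above 50%; inconclusive = compound itself fluorescent, judged against control cell fluorescence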;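 note: 0% = Mn2+ stimulated cells lacking compound and 100% = ligand binding without Mn2+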
The depositor's hits bear a star; u = inconclusive; x = no result given. Most compounds without a hit are left out; they make up all but 1.2% or so of the library.

SMILES	26S disassembly	S aureus QS inh	Autofluor Jurkat	VLA-4 agonist	VLA-4 antagonist
N#Cc1c(NC(NC(=O)c2ccco2)C(=O)c2ccccc2)sc2c1CCCC2 (stereo not drawn)	0	84*	1.1	-6	-12
CC(C)Oc1ccc(C(CC(=O)O)NC(=O)C2CCCCC2)cc1 (stereo not drawn)	0	1	1	-12	96*
CC1CN(c2nc3ccccc3nc2C(C#N)C(=O)OC2CCCCC2)CC(C)O1 (stereo not drawn)	4	61*	1.2	2	-9
Cc1noc(C)c1S(=O)(=O)Nc1ccc(C(=O)NCCc2ccccc2)cc1	-3	-7	1.1	-5	55*
c1ccc2c(c1)nc(-c1ccncc1)n1nnnc21	5	-3	1.3	4	-6
CCOc1ccccc1C1C(C#N)=C(N)Nc2onc(-c3ccccc3)c21 (stereo not drawn)	-1	2	1.1	-8	51*
CCOc1ccc(S(=O)(=O)N2CCc3ccccc3C2)cc1	1	19	3.2*	u	u
CCOC(=O)c1c(C)oc2ccc(O)c(CN(C)C)c12	-1	0	0.97	2	-20
O=C(Cc1ccc(-n2cccc2)cc1)N1CCc2ccccc21	21	-5	4.9*	u	u
CCOc1ccccc1N1CCN(c2nc3ccccc3nc2C(C#N)C(=O)OC)CC1 (stereo not drawn)	2	0	1.5	3	-24
CCN1C(=O)c2cccc3c(NC(=O)c4ccc(S(=O)(=O)N(C)C)cc4)ccc1c23	1	0	1.1	6	-10
CCC(=O)Nc1cc2nn(-c3ccccc3)nc2cc1Cl	1	0	0.91	4	-16
Cc1ccc(Cl)cc1N1CCN(C(=O)c2cc3c(=O)n(C)c4ccccc4c3n2C)CC1	-1	3	1.1	6	5
COc1ccccc1CNC(=O)c1ccc(NS(=O)(=O)c2c(C)noc2C)cc1	-2	-7	1	-7	-7
Cc1noc(C)c1S(=O)(=O)Nc1ccc(C(=O)NC2CCCCC2)cc1	3	-2	3*	u	u
COc1ccc(CCN2CCC(Nc3nc4ccccc4n3Cc3ccc(F)cc3)CC2)cc1	1	4	2.6*	u	u
Cc1cc(N2CCC(N(C)C3CCCC3)CC2)nc2cc(O)ccc12	-6	0	0.87	u	u
CCOC(=O)C1=C(C)N=C2SC(CC)C(=O)N2C1c1ccc(OC(C)=O)c(OCC)c1 (stereo not drawn)	-3	16	1	-1	3
O=C1C(C23CC4CC(CC(C4)C2)C3)C(=O)N(c2ccccc2)N1c1ccccc1	x	x	1	-6	41
Cc1cccc(-n2nnc(C(=O)NCc3ccccc3)c2N)c1	-2	2	1.1	1	-10
C=C(C)C1Cc2nc(N)nc(C)c2C1 (stereo not drawn)	1	1	0.94	-7	17
CC(=O)Nc1sc2c(c1C#N)CCCCC2	-4	-2	1.1	3	-18
Cc1ccc(N2CCN(C(=S)c3ccc(N(C)C)cc3)CC2)cc1	6	2	3.5*	u	u
CC1CCCN(C(C(=O)Nc2ccc3c(c2)OCO3)c2ccccc2)C1 (stereo not drawn)	-4	99*	1.1	-7	12
O=C1CS/C(=N\C(=O)N2c3ccccc3Sc3ccccc32)N1	5	87*	1.2	-18	14
SMILES	26S disassembly	S aureus QS inh	Autofluor Jurkat	VLA-4 agonist	VLA-4 antagonist
Nc1cc(C(=O)O)ccc1Nc1ccccc1	-1	-1	1	0	6
CC1CCN(C(C(=O)Nc2ccc3c(c2)OCO3)c2ccccc2)CC1 (stereo not drawn)	-2	15	1	-6	3
Cc1ccc(C2C3CSCC=C3C(C#N)=C(N)C2(C#N)C#N)cc1 (stereo not drawn)	40*	-2	8.8*	u	u
COc1cc(-n2nc(C)c3c2OC(N)=C(C#N)C3c2ccccc2)c(Cl)c(Br)c1O (stereo not drawn)	5	0	3*	u	u
CCOc1ccc(C(CC(=O)O)NC(=O)C23CC4CC(CC(C4)C2)C3)cc1 (stereo not drawn)	x	x	1	-20	111*
CCOC(=O)c1cc2c(=O)n3cccc(C)c3nc2n(CCc2ccccc2)c1=N	0	-1	1.2	19	-14
COc1ccccc1N1CCN(c2nc3ccccc3nc2C(C#N)C(=O)OC(C)C)CC1 (stereo not drawn)	0	-8	1.2	-5	38
O=C(NC1CC2CCC1C2)C1COc2ccccc2O1 (stereo not drawn)	-2	-1	0.99	-2	-25
CCOC(=O)c1oc2ccccc2c1NC(=O)c1cccc(OC)c1OC	-2	16	1	4	-4
Nc1ccc(Nc2ccccc2N)cc1	u	9	5.2*	u	u
CCCCOc1ccc(-c2nnn(CC(=O)Nc3ncc(CC(=O)OCC)s3)n2)cc1	0	-3	1	-34	94*
Cc1ccc2oc(=O)c3cc(C(=O)N4CCN(c5ncccn5)CC4)sc3c2c1	0	0	1.3	-5	15
CNc1nn(-c2cccc(Cl)c2)nc1N	u	4	8.1*	u	u
CCOC(=O)C1=C(C)Nc2nnnn2C1c1cccc(OC)c1OC (stereo not drawn)	-1	-3	0.99	-7	-4
CC1CCCN(C(C(=O)Nc2ccc3c(c2)OCCO3)c2ccccc2)C1 (stereo not drawn)	-1	99*	1	-6	0
CC(=O)c1ccc(OCC(O)CN2CCN(Cc3ccccc3)CC2)cc1 (stereo not drawn)	0	0	0.97	5	-23
CCOC(=O)c1ccc(NC(=O)Nc2ccc3c4c(cccc24)C(=O)N3CC)cc1	1	0	3.1*	u	u
Cc1nn(-c2ccccc2)c2c1C(c1c(C)[nH]c(C#N)c1C)C(C#N)=C(N)O2 (stereo not drawn)	1	6	1.1	-3	-6

Assay outcomes (PubChem)
